Measured values as given in PMC4336329 (PLoS ONE, 2015).
Screen size: about 310,000 compounds; about 14,000 (4.5%) showed an effect of 50% or more. The effect is printed as a negative number. This excerpt belongs to a sample that is enriched for strong results.

Biological target: human ether-à-go-go-related gene (hERG) potassium channel (human, UniProt Q12809)
Experiment: primary screen, population patch clamp on CHO cells stably expressing hERG; higher = less effect of the substance
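Note: peak tail current of the secondary pulse compared with the same well before compound.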

Chain of human ether-à-go-go-related gene (hERG) potassium channel (Q12809 whole entry, looked up): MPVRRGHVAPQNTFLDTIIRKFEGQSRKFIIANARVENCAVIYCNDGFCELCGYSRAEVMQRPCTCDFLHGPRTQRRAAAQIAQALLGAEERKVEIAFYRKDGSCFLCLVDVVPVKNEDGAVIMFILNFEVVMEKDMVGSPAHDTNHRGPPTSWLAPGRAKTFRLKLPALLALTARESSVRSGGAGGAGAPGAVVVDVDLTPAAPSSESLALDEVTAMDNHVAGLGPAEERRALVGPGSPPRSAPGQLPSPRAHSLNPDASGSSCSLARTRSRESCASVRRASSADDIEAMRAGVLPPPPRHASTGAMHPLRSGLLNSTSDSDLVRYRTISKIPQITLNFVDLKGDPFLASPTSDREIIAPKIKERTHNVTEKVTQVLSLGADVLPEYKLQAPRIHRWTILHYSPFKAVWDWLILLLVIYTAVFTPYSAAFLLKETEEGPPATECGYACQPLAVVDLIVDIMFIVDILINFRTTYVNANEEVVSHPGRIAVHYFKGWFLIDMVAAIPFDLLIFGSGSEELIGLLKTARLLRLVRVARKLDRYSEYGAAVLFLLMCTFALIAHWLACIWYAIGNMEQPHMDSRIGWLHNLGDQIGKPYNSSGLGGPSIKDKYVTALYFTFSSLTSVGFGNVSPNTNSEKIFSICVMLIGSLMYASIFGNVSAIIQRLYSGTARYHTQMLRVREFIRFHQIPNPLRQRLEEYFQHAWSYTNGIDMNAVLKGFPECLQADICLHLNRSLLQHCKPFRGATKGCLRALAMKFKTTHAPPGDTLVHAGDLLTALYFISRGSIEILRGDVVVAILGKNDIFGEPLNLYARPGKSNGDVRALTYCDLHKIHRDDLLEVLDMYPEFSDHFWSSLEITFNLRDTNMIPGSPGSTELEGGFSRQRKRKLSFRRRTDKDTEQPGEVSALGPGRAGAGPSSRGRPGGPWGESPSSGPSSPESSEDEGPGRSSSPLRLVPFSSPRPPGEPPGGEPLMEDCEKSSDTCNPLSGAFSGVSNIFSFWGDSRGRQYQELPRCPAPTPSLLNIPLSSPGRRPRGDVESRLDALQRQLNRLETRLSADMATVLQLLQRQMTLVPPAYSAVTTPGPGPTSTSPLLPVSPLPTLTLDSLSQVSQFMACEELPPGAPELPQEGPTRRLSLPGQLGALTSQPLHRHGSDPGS

Compound	hERG current change (%, negative = inhibition) at 10uM
Cc1ccccc1N1CCN(Cc2c[nH]c3ccccc23)CC1	-62.1%
CCCc1cc(C(=O)Nc2ccc(C(=O)OC)cc2)cs1	5.28%
Nc1ccc(C2(c3ccc(N)cc3)OC(=O)c3ccccc32)cc1	-6.43%
COC(=O)NNC(=O)C1CCC(C)CC1 (stereo not shown)	-27.2%
CC(NC(=O)c1ccc(S(=O)(=O)N(C)C)cc1)c1ccccc1 (stereo not shown)	0.971%
COc1ccc(NC(=O)CSc2ncn[nH]2)c([N+](=O)[O-])c1	-4.71%
CCOC(=O)c1cn(CC)c2ccc(S(=O)(=O)N3CC(C)CC(C)C3)cc2c1=O (stereo not shown)	-21.7%
Cc1ccc(OC(=S)Nc2ccccc2)c(C)c1	6.7%
O=C(NCCCN1CCOCC1)c1ccc(S(=O)(=O)Nc2cccc(C(F)(F)F)c2)cc1	-12.8%
O=c1c2ccccc2nc2n1C(CSc1ccc(F)cc1)CS2 (stereo not shown)	-33.3%
COC(=O)c1ccc(NC(=O)CSc2nnc(C)n2-c2ccccc2)cc1	-2.35%
Oc1ccccc1-c1nc(NCc2ccco2)c2ccccc2n1	1.8%
COc1ccc(C)cc1NC(=O)CSc1ccc(Cl)cc1	11.1%
OCC1(CCc2ccccc2)CCN(Cc2cc(F)ccc2-n2cccn2)CC1	-78.1%
Cc1cccn2c(=O)c3cc(C(=O)NCCc4ccccc4)c(=N)n(CCCn4ccnc4)c3nc12	-74.4%
Cc1cc(C(=O)NCC(=O)OCC(=O)NCC2CCCO2)ccc1[N+](=O)[O-] (stereo not shown)	15.3%
Cc1[nH]c(-c2ccc(F)cc2)cc1C(=O)N1CCN(c2ccccc2)CC1	-58.8%
O=C(Nc1ccc(Br)cc1)C1CCCN(C2=NS(=O)(=O)c3ccccc32)C1 (stereo not shown)	-29.1%
O=C(CCCCCN1C(=O)c2ccccc2C1=O)Nc1ccc(S(=O)(=O)N2CCCCC2)cc1	-46.6%
Cc1cc2nc(C)n(CCCN)c2cc1C.Cl	-0.0557%
Cc1ccc(C(=O)c2cc([N+](=O)[O-])ccc2N2CCN(C)CC2)cc1	-64.5%
CCN(CC)C(=O)/C(=C\c1cccc([N+](=O)[O-])c1)NC(=O)c1ccco1	-24%
O=C(Nc1ccncc1)c1cc2ccccc2cc1O	5.89%
COC(/C=C/Nc1ccc(C)cc1)=C(C#N)C#N	-38%
Cc1ccc(S(=O)(=O)c2nc(-c3cccs3)oc2NCc2cccnc2)cc1	-18.3%

Compound	hERG current change (%, negative = inhibition) at 10uM
CCN1CCN(c2ccc(S(=O)(=O)N3CCCCC3)cc2NC(=O)/C=C/c2ccc([N+](=O)[O-])cc2)CC1	-70.8%
CCNC(=S)N(CCc1ccc(OC)c(OC)c1)Cc1cc2cc(OC)ccc2[nH]c1=O	-56.9%
CN(Cc1ccc(F)cc1)C(=O)c1cccc(OCc2ccccc2)c1	-16.9%
O=C(CCNC(=O)c1ccco1)Nc1ccc(SC(F)F)cc1	-52.7%
O=C(NC1CC2CCCC(C1)N2CC(=O)N1CCCc2ccccc21)C1CCCCC1 (stereo not shown)	-70.6%
CCC(C)[C@H](NC(=O)NC1CCCc2ccccc21)C(=O)O (stereo partly shown)	20.6%
O=C(O)c1cc2c(cn1)[nH]c1ccccc12	10.9%
CCOC(=O)C1CCN(Cc2ccc(O)c(OC)c2)CC1	-13.7%
O=C(CSc1nnc(-c2cnccn2)n1Cc1ccco1)c1ccccc1	-16.3%
CC1(C)N=C(/C=N/O)CN1O	11.7%
O=C(NC1CCCc2ccccc21)c1ccc(Br)cc1 (stereo not shown)	-7.78%
Cc1cc(/C=C2\C(=O)NC(=O)N(Cc3ccccc3Cl)C2=O)c(C)n1-c1ccc(C(=O)O)cc1	46%
CCn1cc(CNC(=O)/C=C/c2ccc([N+](=O)[O-])cc2)cn1	-33.6%
Cc1cccn2c(=O)c3cc(C(N)=S)c(=N)n(CCCOC(C)C)c3nc12	-78.2%
O=C(NCc1ccccc1)c1ccc(Br)o1	8.67%
COC(=O)c1[nH]c2ccccc2c1Sc1ccccc1	11.9%
CCCn1c(NCc2cc(OC)ccc2OC)nc2ccccc21	-51.3%
COc1cc2nc(N(CCCN(C)C)C(=O)c3ccc(S(=O)(=O)N4CCc5ccccc5C4)cc3)sc2cc1OC.Cl	-9.41%
CC1CCCC(NS(=O)(=O)c2cc(Br)cnc2N)C1C (stereo not shown)	-8.36%
CC1CC(C)CN(CCOCCSc2ccc(Cl)cc2)C1.O=C(O)C(=O)O (stereo not shown)	-72.4%
Cc1cc(Br)ccc1NC(=O)C1CCN(S(=O)(=O)c2cnc[nH]2)CC1	8.88%
CN(C)CCNC(=O)CNC(=S)N(CCCN1CCOCC1)Cc1cccs1	12.1%
O=C(CCc1nnc2ccc(NCc3ccco3)nn12)Nc1ccc(F)cc1	-9.82%
Cc1ccc(OCCOCCNC(C)C)c(Br)c1.O=C(O)C(=O)O	-18.3%
